Bioassay records as filed in PubChem.
CYP2C9 inhib: blockers of cytochrome P450 2C9 activity – biochemical, luminescence, ADME assay, primary screen | CYP2C9 Supersomes, luciferin-H conversion | hit rate 20% among 96,000 | inhibition, % at 5 µM | AID 777, 2007;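 active = blocking of liver enzyme CYP2C9 beyond about 50% at 5 µM, limit read from the data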
Target sequence (P11712 whole entry, looked up): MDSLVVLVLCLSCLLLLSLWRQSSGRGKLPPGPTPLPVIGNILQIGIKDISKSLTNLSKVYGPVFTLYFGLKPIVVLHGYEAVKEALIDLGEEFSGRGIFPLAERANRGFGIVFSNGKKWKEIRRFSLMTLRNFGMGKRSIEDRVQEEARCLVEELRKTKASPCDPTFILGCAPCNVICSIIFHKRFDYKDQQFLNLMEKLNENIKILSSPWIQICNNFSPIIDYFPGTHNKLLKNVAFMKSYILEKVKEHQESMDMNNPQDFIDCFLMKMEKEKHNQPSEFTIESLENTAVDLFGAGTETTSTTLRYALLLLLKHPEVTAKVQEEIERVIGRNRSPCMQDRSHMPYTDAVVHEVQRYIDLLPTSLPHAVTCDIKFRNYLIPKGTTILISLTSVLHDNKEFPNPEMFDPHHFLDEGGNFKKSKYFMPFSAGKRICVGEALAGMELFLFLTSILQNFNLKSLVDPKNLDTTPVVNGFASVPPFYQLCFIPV
sEH activator: soluble epoxide hydrolase activators, primary screen, biochemical, human sEH | activation, % at 2 µM | AID 717, 2007 | purified human sEH enzymatic activity, activator screen | hit rate 0.04% among 91,000; in the data active = activation above about 37%
sEH inhibitor: soluble epoxide hydrolase inhibitors, primary screen, biochemical, human sEH; recombinant human sEH enzymatic activity assay; inhibition, % at 2 µM; hit rate 0.34% among 91,000; AID 707, 2007; in the data active = inhibition above about 80%
CYP2C19 activ: human CYP2C19 activators, primary screen, biochemical, luminescence; recombinant CYP2C19, luciferin-H EGE luminescence; stronger effect = higher value; 0 = fully inhibited enzyme, 1 = untreated enzyme; activation factor at 5 µM; 96,000 tested, under 10 active; AID 1025, 2008;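 active = activation factor of at least 2 at 5 µM in the primary screen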;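 also: 0 = wells with 2.5 mM tranylcypromine and 1 = vehicle-only wells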
CYP2C19 inhib: blockers of cytochrome P450 2C19 activity – biochemical, luminescence, ADME assay, primary screen | inhibition, % at 5 µM | CYP2C19 Supersomes, luciferin-H EGE luminescence, 30 min | AID 778, 2007 | hit rate 21% among 96,000;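 active = CYP2C19 inhibition above a set limit at 5 µM in the primary screen, cut at about 50% in these data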;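 also: plate controls were negative control wells for no effect and 2.5 mM tranylcypromine positive control for full effect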
CYP2C9 activ: human CYP2C9 activators, primary screen, biochemical, luminescence. activation factor at 5 µM. recombinant CYP2C9, luciferin-H conversion; stronger effect = higher value; factor 1 = untreated enzyme, 0 = blocked. Cytochrome P450 2C9 (Homo sapiens), P11712. hit rate 1.4% among 96,000. AID 1024, 2008;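 active = activation factor of 2 or more for CYP2C9 at a 5 µM dose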;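 also: 0 = sulfaphenazole-blocked wells and 1 = vehicle-only wells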
* hit, by the source's call; / = no result shown. Sampled rows, rich in hits. Any-hit rate of the full collection: about 27%.

SMILES	CYP2C9 inhib	sEH activator	sEH inhibitor	CYP2C19 activ	CYP2C19 inhib	CYP2C9 activ
Cc1ccc(Cl)cc1N1CCN(C(=O)c2ccc(CN3CCOCC3)cc2)CC1	67*	3	1	0.4	60*	0.3
O=C(NCc1ccco1)C(c1ccc(F)cc1)N(CC1CCCO1)C(=O)Cn1nnc2ccccc21 (stereo not drawn)	28	2	-2	0.7	33	0.7
COc1cccc(NC(=O)CN2CCN(c3ccccc3F)CC2)c1	67*	-5	2	0.4	62*	0.3
Nc1cc(N)cc(-c2nc3ccccc3[nH]2)c1	15	-5	3	0.9	9	0.8
CSc1ccccc1NS(=O)(=O)c1ccc2c(c1)OCCO2	-170	24	-20	0.2	79*	2.7*
CC(=O)Nc1nonc1NC(=O)CSc1ccccn1	9	5	-4	0.8	19	0.9
COc1ccc(Cl)cc1NC(=O)C(C)N1CCN(C/C=C/c2ccccc2)CC1 (stereo not drawn)	91*	11	-11	0	97*	0.1
CCS(=O)(=O)N1CCC(NC(=O)c2cc(OC)cc(OC)c2)CC1	-1	8	-10	0.8	17	1
CN(C(=O)CSc1nc2ccccc2n1CCc1ccccc1)C1CCS(=O)(=O)C1 (stereo not drawn)	6	/	/	0.3	68*	0.9
O=C1/C(=C/c2ccccc2)NC(=S)N1C(c1ccccc1)c1ccccc1	60*	14	-11	0.9	15	0.4
CCOc1ccc(CCNC(=O)CCCN2C(=O)c3ccccc3C2=O)cc1OCC	20	-20	20	1	3	0.8
CC(C)NC(=O)CSCc1c(F)cccc1Cl	/	-8	8	/	/	/
COC(=O)c1cc2occc2n1CC(=O)Nc1ccc(OC)c(OC)c1	16	-2	1	0.7	33	0.8
O=C(COC(=O)C1CCC1)Nc1ccc(OC(F)F)cc1	12	/	/	0.1	86*	0.9
Cn1c(=O)c2[nH]c(CNCc3ccccc3Cl)nc2n(C)c1=O	6	-9	11	0.8	20	0.9
CCN(CC)CCCNC(=O)C1c2cc(OC)c(OC)cc2C(=O)N(C)C1c1cccs1 (stereo not drawn)	19	0	-4	0.3	74*	0.8
Cc1cc(C)c2cc(C#N)c(SCC(=O)NCc3ccco3)nc2c1	71*	-11	11	0.7	29	0.3
O=C(Nc1ccccn1)C12CC3CC(CC(C3)C1)C2	92*	-8	10	0.7	26	0.1
COc1cc(-c2nn3c(Cc4ccccc4)nnc3s2)cc(OC)c1OC	70*	17	-18	0.5	53*	0.3
CC1=C(C(=O)Nc2ccc(C)cc2C)C(c2ccc([N+](=O)[O-])cc2)n2ncnc2N1 (stereo not drawn)	1	-7	5	0.8	16	1
O=C(Nc1nccs1)c1cc(S(=O)(=O)N2CCCCC2)ccc1Cl	-11	/	/	1	2	1.1
COc1cc(S(=O)(=O)N2CCN(C)CC2)c(OC)cc1Cl	-13	10	-12	0.6	44	1.1
C=CCC(C)(NCc1ccccc1)c1ccco1 (stereo not drawn)	22	3	0	0.6	35	0.8
Cc1[nH]c2ccccc2c1-c1nc2ccccc2[nH]1	68*	/	/	0.6	39	0.3
CCC1(COC(NC(=O)c2cccnc2)(C(F)(F)F)C(F)(F)F)COC1	10	-4	3	0.9	10	0.9
SMILES	CYP2C9 inhib	sEH activator	sEH inhibitor	CYP2C19 activ	CYP2C19 inhib	CYP2C9 activ
CCOC(=O)Cn1c(-c2ccccn2)nc2ccccc21	1	/	/	0.5	51*	1
Nc1c(C(=O)Nc2nccs2)sc2nc(-c3cccs3)cc(C(F)(F)F)c12	24	-10	11	0.9	11	0.8
CC(C)(C)C1(c2ccccc2)NC(=O)N(CC(=O)N2CCOCC2)C1=O (stereo not drawn)	-24	6	-9	1.2	-16	1.2
COc1cc2c(cc1OC)C1=C(C#N)CN(CC(=O)O)CN1CC2	57*	/	/	0.7	27	0.4
COc1ccc(C2C(Oc3ccccc3C)C(=O)N2Cc2ccc(F)cc2)cc1OC (stereo not drawn)	76*	-6	6	0.1	90*	0.2
COc1ccc(OCc2ccc(C(=O)NN)cc2)cc1	69*	-12	13	0.1	92*	0.3
CCc1cc2c(N3CCN(c4ccccc4)CC3)ncnc2s1	56*	11	-11	0.7	35	0.4
CCOC(=O)C1=C(N)c2ccccc2CC1C(C)C (stereo not drawn)	81*	-8	9	0	96*	0.2
CC(C)c1nnc(SCC(=O)Nc2ccc3c(c2)OCO3)n1C	/	5	1	/	/	/
CC1CC(C(F)(F)C(F)(F)F)n2nc(C(=O)O)cc2N1 (stereo not drawn)	-10	/	/	1.1	-9	1.1
CCn1nnnc1SCC(=O)NCc1ccc2c(c1)OCO2	/	9	-3	/	/	/
COC(=O)c1ccc(COC(=O)c2ccc(S(=O)(=O)N3CCC(C)CC3)cc2)o1	69*	11	-10	0.7	27	0.3
O=C(c1c(F)cccc1F)N(Cc1ccccn1)C1CC1	-7	16	-13	1	4	1.1
COc1cc(C2=NOC(C(=O)NCc3ccc(F)cc3)C2)cc(OC)c1OC (stereo not drawn)	-61	-7	5	0.3	69*	1.6
CC(C)c1ccc(O)c(NC(=O)c2cccnc2)c1	48	-16	14	0.3	70*	0.5
O=C1C(C=NCCCN2CCCC2=O)=C(O)c2ccccc21	-1	-7	8	0.9	6	1
CCC(Oc1ccccc1)C(=O)Nc1nnc(C(F)(F)F)s1 (stereo not drawn)	97*	-4	7	0.8	16	0
O=C(NCCc1ccccc1)C1CCCN1C(=O)Nc1ccc(F)cc1 (stereo not drawn)	7	/	/	0.8	20	0.9
Cc1cc(=O)n2c(n1)OC(CO)C2 (stereo not drawn)	0	2	-3	1	-4	1
COC(=O)c1cc(NC(=O)CSc2nncn2C)cc(C(=O)OC)c1	27	14	-13	0.8	22	0.7
CCOC(=O)c1ccc(N2C(=O)CC(NC3CCN(C(=O)c4cccc(Cl)c4)CC3)C2=O)cc1 (stereo not drawn)	33	-6	8	0.7	34	0.7
Cc1cc(C(=O)N2CCN(c3ncccn3)CC2)cs1	40	-6	9	0.2	78*	0.6
CCOc1ccc(N(CC(=O)NC2CCCC(C)C2C)S(=O)(=O)c2c(C)noc2C)cc1 (stereo not drawn)	18	/	/	0.9	6	0.8
CC1(C)Cc2c(c(N3CCOCC3)nc3sc4c(NN)ncnc4c23)CS1	10	10	-10	1.2	-18	0.9
